# From the supplement of paper PMC8728848
# This excerpt belongs to a sample that is enriched for the strongest signals.
# Columns and labels:
# Assay in all cases: glycan array binding signal (z-score within array); higher = stronger binding
# Conditions in all cases: glycan notation: IUPAC condensed, linker removed
# [1] = molecular target: Fuc(a1-2)Gal
# Method in brief: (§1)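 Glycan array data were curated from 3228 arrays in the Consortium for Functional Glycomics database and kept only where the protein sequence was available. Glycan names were converted to IUPAC-condensed notation, and columns mapping to the same glycan were averaged. The binding signal is a within-array Z-score, averaged across arrays of the same protein sequence at different concentrations or buffers and across linkers. Negative Z-scores can be read as non-binding.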
# [2] = molecular target: Fuc(a1-2)Gal(b1-3)GalNAc
# Method in brief: as §1
# [3] = molecular target: Fuc(a1-2)Gal(b1-3)GalNAc(b1-3)Gal(a1-4)Gal(b1-4)Glc
# Method in brief: as §1
# [4] = molecular target: Fuc(a1-2)Gal(b1-3)GlcNAc
# Method in brief: as §1
# [5] = molecular target: Fuc(a1-2)Gal(b1-3)GlcNAc(b1-3)GalNAc
# Method in brief: as §1
# [6] = molecular target: Fuc(a1-2)Gal(b1-3)GlcNAc(b1-3)[Neu5Ac(a2-6)Gal(b1-4)GlcNAc(b1-6)]Gal(b1-4)Glc
# Method in brief: as §1
# [7] = molecular target: Fuc(a1-2)[Gal(a1-3)]Gal(b1-4)[Fuc(a1-3)]GlcNAc(b1-3)GalNAc
# Method in brief: as §1
# [8] = molecular target: Fuc(a1-2)[GalNAc(a1-3)]Gal(b1-3)GlcNAc(b1-2)Man(a1-3)[Fuc(a1-2)[GalNAc(a1-3)]Gal(b1-3)GlcNAc(b1-2)Man(a1-6)]Man(b1-4)GlcNAc(b1-4)[Fuc(a1-6)]GlcNAc
# Method in brief: as §1
# [9] = molecular target: Fuc(a1-2)[GalNAc(a1-3)]Gal(b1-4)GlcNAc(b1-3)Gal(b1-4)GlcNAc
# Method in brief: as §1
# [10] = molecular target: Fuc(a1-3)[Gal(b1-4)]GlcNAc(b1-2)Man(a1-3)[Fuc(a1-3)[Gal(b1-4)]GlcNAc(b1-2)Man(a1-6)]Man(b1-4)GlcNAc(b1-4)[Fuc(a1-6)]GlcNAc
# Method in brief: as §1
# [11] = molecular target: Gal(a1-3)GalNAc
# Method in brief: as §1
# [12] = molecular target: Gal(b1-3)GalNAc(a1-3)[Fuc(a1-2)]Gal(b1-4)Glc
# Method in brief: as §1
# [13] = molecular target: Gal(b1-3)GlcNAc(b1-6)Gal(b1-4)GlcNAc
# Method in brief: as §1
# [14] = molecular target: Gal(b1-3)[Fuc(a1-4)]GlcNAc(b1-3)Gal(b1-4)GlcNAc
# Method in brief: as §1
# [15] = molecular target: Gal(b1-3)[Neu5Ac(b2-6)]GalNAc
# Method in brief: as §1
# [16] = molecular target: Gal(b1-4)GlcNAc(b1-3)Gal(b1-4)Glc
# Method in brief: as §1
# [17] = molecular target: Gal6S(b1-3)GlcNAc6S
# Method in brief: as §1
# [18] = molecular target: Gal6S(b1-4)Glc
# Method in brief: as §1
# [19] = molecular target: GalNAc(b1-3)Gal
# Method in brief: as §1
# [20] = molecular target: GalNAc(b1-3)Gal(a1-6)Gal(b1-4)Glc
# Method in brief: as §1
# [21] = molecular target: GalNAc(b1-3)GalNAc
# Method in brief: as §1
# [22] = molecular target: GalNAc(b1-4)GlcNAc(b1-2)Man(a1-3)[GalNAc(b1-4)GlcNAc(b1-2)Man(a1-6)]Man(b1-4)GlcNAc(b1-4)GlcNAc
# Method in brief: as §1
# [23] = molecular target: Glc(a1-6)Glc(a1-6)Glc
# Method in brief: as §1
# [24] = molecular target: GlcNAc(a1-4)Gal(b1-4)GlcNAc(b1-3)Gal(b1-4)GlcNAc
# Method in brief: as §1
# [25] = molecular target: GlcNAc(a1-4)Gal(b1-4)GlcNAc(b1-3)Gal(b1-4)[Fuc(a1-3)]GlcNAc(b1-3)Gal(b1-4)[Fuc(a1-3)]GlcNAc
# Method in brief: as §1
# [26] = molecular target: GlcNAc(b1-2)Man(a1-3)[GlcNAc(b1-2)Man(a1-6)]Man(b1-4)GlcNAc(b1-4)GlcNAc
# Method in brief: as §1
# [27] = molecular target: GlcNAc(b1-2)[GlcNAc(b1-6)]Man(a1-6)[GlcNAc(b1-2)Man(a1-3)][GlcNAc(b1-4)]Man(b1-4)GlcNAc(b1-4)GlcNAc
# Method in brief: as §1
# [28] = molecular target: Man(a1-2)Man(a1-2)Man(a1-3)Man
# Method in brief: as §1
# [29] = molecular target: Man(a1-2)Man(a1-3)[Man(a1-2)Man(a1-6)]Man(a1-6)[Man(a1-2)Man(a1-2)Man(a1-3)]Man
# Method in brief: as §1
# [30] = molecular target: Man(a1-3)[Man(a1-6)]Man(a1-6)[Man(a1-3)]Man(b1-4)GlcNAc(b1-4)GlcNAc
# Method in brief: as §1
# [31] = molecular target: Neu5Ac(a2-3)Gal(b1-3)GlcNAc(b1-3)Gal(b1-4)GlcNAc
# Method in brief: as §1
# [32] = molecular target: Neu5Ac(a2-3)Gal(b1-3)[Neu5Ac(a2-3)Gal(b1-4)]GlcNAc
# Method in brief: as §1
# [33] = molecular target: Neu5Ac(a2-3)Gal(b1-3)[Neu5Ac(a2-6)]GalNAc
# Method in brief: as §1
# [34] = molecular target: Neu5Ac(a2-3)Gal(b1-4)[Fuc(a1-3)]GlcNAc(b1-3)Gal
# Method in brief: as §1
# [35] = molecular target: Neu5Ac(a2-8)Neu5Ac(a2-3)Gal(b1-4)Glc
# Method in brief: as §1
# [36] = molecular target: Neu5Ac(a2-8)Neu5Ac(a2-3)[Gal(b1-3)GalNAc(b1-4)]Gal(b1-4)Glc
# Method in brief: as §1
# [37] = molecular target: Neu5Gc(a2-6)GalNAc
# Method in brief: as §1
binder,measurement,setting,value
"Intelectin 1 (Homo sapiens), Q8WWA0 (protein) MNQLSFLLFLIATTRGWSTDEANTYFKEWTCSSSPSLPRSCKEIKDECPSAFDGLYFLRTENGVIYQTFCDMTSGGGGWTLVASVHENDMRGKCTVGDRWSSQQGSKAVYPEGDGNWANYNTFGSAEAATSDDYKNPGYYDIQAKDLGIWHVPNKSPMQHWRNSSLLRYRTDTGFLQTLGHNLFGIYQKYPVKYGEGKCWTDNGPVIPVVYDFGDAQKTASYYSPYGQREFTAGFVQFRVFNNERAANALCAGMRVTGCNTEHHCIGGGGYFPEASPQQCGDFSGFDWSGYGTHVGYSSSREITEAAVLLFYR",glycan array binding signal (z-score),[1],2.53
same,glycan array binding signal (z-score),[2],-0.327
same,glycan array binding signal (z-score),[3],0.742
same,glycan array binding signal (z-score),[4],0.069
same,glycan array binding signal (z-score),[5],0.22
same,glycan array binding signal (z-score),[6],4.21
same,glycan array binding signal (z-score),[7],-0.244
same,glycan array binding signal (z-score),[8],1.21
same,glycan array binding signal (z-score),[9],-0.387
same,glycan array binding signal (z-score),[10],0.394
same,glycan array binding signal (z-score),[11],-0.41
same,glycan array binding signal (z-score),[12],0.06
same,glycan array binding signal (z-score),[13],0.042
same,glycan array binding signal (z-score),[14],1.33
same,glycan array binding signal (z-score),[15],2.22
same,glycan array binding signal (z-score),[16],0.614
same,glycan array binding signal (z-score),[17],1.05
same,glycan array binding signal (z-score),[18],-0.449
same,glycan array binding signal (z-score),[19],2.09
same,glycan array binding signal (z-score),[20],-0.442
same,glycan array binding signal (z-score),[21],-0.802
same,glycan array binding signal (z-score),[22],0.358
same,glycan array binding signal (z-score),[23],0.027
same,glycan array binding signal (z-score),[24],3.85
same,glycan array binding signal (z-score),[25],3.27
same,glycan array binding signal (z-score),[26],-0.457
same,glycan array binding signal (z-score),[27],0.148
same,glycan array binding signal (z-score),[28],1.53
same,glycan array binding signal (z-score),[29],-0.313
same,glycan array binding signal (z-score),[30],-0.432
same,glycan array binding signal (z-score),[31],0.545
same,glycan array binding signal (z-score),[32],-0.157
same,glycan array binding signal (z-score),[33],-0.094
same,glycan array binding signal (z-score),[34],-0.21
same,glycan array binding signal (z-score),[35],0.12
same,glycan array binding signal (z-score),[36],0.572
same,glycan array binding signal (z-score),[37],0.523
